The nature of assay [1]: ATG_CRE_CIS: Attagene CIS-FACTORIAL HepG2 Assay for human cAMP Responsive Element (CRE) binding protein 3 (AID 2282926). Particulars: HepG2 CRE cis-reporter, Attagene multiplexed mRNA; actives raise or lower the signal. In a few lines:
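Capillary electrophoresis of 6-FAM-labelled, HpaI-digested PCR products quantified reporter transcripts. These came from HepG2 transiently transfected with cis-element reporters and exposed to test chemicals for 24 hours, with DMSO defining baseline activity.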

The target of assay [2] is CCAAT/enhancer-binding protein beta (Homo sapiens) (UniProt P17676). The assay is described as follows: ATG_C_EBP_CIS: Attagene CIS-FACTORIAL HepG2 Assay for human CCAAT/Enhancer Binding Protein (C/EBP) beta (AID 2282927). The conditions noted are these: HepG2 Attagene cis-factorial transcription factor reporter; actives raise or lower the signal. In a few lines:
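Following a 24 h incubation with test chemical, transfected HepG2 cells yielded RNA whose reporter transcripts were quantified by RT-PCR and fluorescent capillary electrophoresis, with DMSO serving as baseline for bidirectional fitting.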

The nature of assay [3]: ATG_CMV_CIS: Attagene CIS-FACTORIAL HepG2 Assay for human CMV (Internal Marker) (AID 2282928).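 Also: endpoint acts as a background internal control marker rather than a target.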 The conditions noted are these: HepG2 CMV promoter reporter, transcription factor profiling; actives raise or lower the signal. An outline of the steps: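 Fluorescence intensity of RT-PCR-derived reporter fragments, resolved by capillary electrophoresis, gives the signal. HepG2 liver cells bearing transfected cis-element reporters were treated 24 h; activity in either direction was fit relative to DMSO-treated controls.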

Assay [4] can be described thus: ATG_DR4_LXR_CIS: Attagene CIS-FACTORIAL HepG2 Assay for human Liver X Receptor (LXR), DR4 submotif (AID 2282929). Particulars: HepG2 Attagene DR4 cis-reporter, mRNA transcription; actives raise or lower the signal. In a few lines: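 Cells were transfected with multiple reporter transcription units, exposed to chemicals for 24 hours, then lysed for RNA. Reporter mRNA induction was measured by RT-PCR with capillary electrophoresis detection and fitted in both directions relative to DMSO.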

A short description of assay [5]: ATG_AP_1_CIS: Attagene CIS-FACTORIAL HepG2 Assay for human Activator Protein 1 (AP-1) (AID 2282931). Particulars: HepG2 Attagene cis-factorial AP-1 reporter mRNA; actives raise or lower the signal. An outline of the steps: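 Endogenous transcription-factor activity in human HepG2 liver cells is read through a cis-promoter reporter transcript, sampled 24 h after dosing. Detection uses RT-PCR with capillary electrophoresis; values come from bidirectional fitting relative to DMSO.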

Assay [6] is described as follows: ATG_AP_2_CIS: Attagene CIS-FACTORIAL HepG2 Assay for human Activator Protein 2 (AP-2) (AID 2282932). Particulars: HepG2 AP-2 cis-reporter, Attagene transcription factor profiling; actives raise or lower the signal. In a few lines:
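Cells (HepG2) transfected with promoter-driven reporter constructs, treated 24 h. Total RNA reverse-transcribed, reporter cDNA PCR-amplified, FAM-labelled by primer extension, digested, resolved by capillary electrophoresis. Activity fitted both directions versus DMSO.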

Assay [7] can be described thus: ATG_BRE_CIS: Attagene CIS-FACTORIAL HepG2 Assay for human Bone Morphogenetic Protein (BMP) Response Element (BRE) (AID 2282933). The conditions noted are these: HepG2 BMP response element reporter, Attagene transcription factor profiling; actives raise or lower the signal. An outline of the steps:
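HepG2 cells transiently transfected with CIS reporter units (endogenous TF activity, BMP response element), dosed 24 h. Reporter mRNA quantified by RT-PCR, fluorescent labelling and capillary electrophoresis; bidirectional fit vs DMSO baseline.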

The target in assay [8] is Transcription factor E2F1 (Homo sapiens) (UniProt Q01094). Nature of the assay: ATG_E2F_CIS: Attagene CIS-FACTORIAL HepG2 Assay for human E2F Transcription Factor 1 (AID 2282935). Particulars: HepG2 Attagene cis-reporter, E2F reporter RNA transcripts; actives raise or lower the signal. An outline of the steps:
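First, HepG2 cells were transfected with reporter transcription units. Next, they were dosed for 24 h. Then RNA was isolated, converted to cDNA, PCR-amplified, FAM-labeled, HpaI-digested and analyzed by capillary electrophoresis.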

Assay [9] is described as follows: ATG_E_Box_CIS: Attagene CIS-FACTORIAL HepG2 Assay for human Enhancer Box (E-box) (AID 2282936). The conditions noted are these: HepG2 E-box cis-reporter transcription, actives raise or lower the signal. An outline of the steps: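 Endogenous transcription factor activity was sensed in human HepG2 liver cells through transfected cis-promoter reporter units. After 24 h of dosing, total RNA was reverse-transcribed and reporter cDNA resolved by capillary electrophoresis.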

The nature of assay [10]: ATG_M_61_CIS: Attagene CIS-FACTORIAL HepG2 Assay for M61 Transcription Factor (Internal Marker) (AID 2282937). Particulars: HepG2 Attagene CIS-FACTORIAL M61 internal marker reporter; actives raise or lower the signal. An outline of the steps:
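Cells were transfected with reporter units under cis-regulatory promoters, treated with chemicals for 24 h, then lysed for RNA. Reporter transcripts were quantified by RT-PCR and capillary electrophoresis, and activity was fitted bidirectionally against DMSO.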

A short description of assay [11]: ATG_EGR_CIS: Attagene CIS-FACTORIAL HepG2 Assay for human Early Growth Response 1 (EGR1) (AID 2282938). The conditions noted are these: HepG2 Attagene CIS-FACTORIAL EGR reporter mRNA; actives raise or lower the signal. An outline of the steps: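 Endogenous TF activity in HepG2 liver cells was gauged through cis-promoter reporter constructs transiently transfected. After 24 h dosing, reporter mRNA was quantified by RT-PCR and capillary electrophoresis, and curves fitted in both directions versus DMSO.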

Assay [12] can be described thus: ATG_Ets_CIS: Attagene CIS-FACTORIAL HepG2 Assay for human Erythroblast Transformation Specific (ETS) (AID 2282941). The conditions noted are these: HepG2 ETS cis-reporter transcription, actives raise or lower the signal. In a few lines:
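Multiplexed reporter transcript profiling: HepG2, 24 h treatment, total RNA to cDNA, PCR, 6-FAM labelling, HpaI cut, capillary electrophoresis. Gain- or loss-of-signal fitted against DMSO.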

Assay [13] in a line: ATG_FoxO_CIS: Attagene CIS-FACTORIAL HepG2 Assay for human Forkhead box O (FoxO) (AID 2282943). Particulars: HepG2 Attagene cis-reporter, FoxO element, mRNA; actives raise or lower the signal. In a few lines: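 Values reflect reporter mRNA induction or loss in HepG2 cells 24 h post-dosing, fitted bidirectionally with DMSO as negative control and baseline. Detection used RT-PCR and fluorescence capillary electrophoresis.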

Assay [14] is described as follows: ATG_GATA_CIS: Attagene CIS-FACTORIAL HepG2 Assay for human GATA Binding Protein (AID 2282944). The conditions noted are these: HepG2 GATA cis-element reporter, Attagene multiplex mRNA; actives raise or lower the signal. In a few lines: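 HepG2 cells transiently transfected with multiplexed cis-element reporter units measure endogenous GATA activity; after 24 h compound exposure, reporter mRNA quantified by RT-PCR and capillary electrophoresis. Changes fitted in both directions vs DMSO.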

Assay [15] in a line: ATG_GLI_CIS: Attagene CIS-FACTORIAL HepG2 Assay for human Zinc Finger Protein GLI1 (AID 2282945). Particulars: HepG2, Attagene cis-factorial reporter mRNA, GLI element; actives raise or lower the signal. An outline of the steps: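 HepG2 cells transiently transfected with cis-promoter multiplexed reporter units report endogenous transcription factor activity. After 24 h chemical exposure, reporter mRNA was quantified by RT-PCR, 6-FAM labelling, HpaI digestion and capillary electrophoresis, with bidirectional fitting against DMSO.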

The nature of assay [16]: ATG_ISRE_CIS: Attagene CIS-FACTORIAL HepG2 Assay for human Interferon Regulatory Factor 1 (IRF1) binding to an Interferon-Stimulated Response Element (ISRE) (AID 2282948). The conditions noted are these: HepG2 ISRE cis-reporter (Attagene), mRNA transcription readout; actives raise or lower the signal. In a few lines:
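Signal reflects induction or loss of ISRE-linked reporter mRNA in transiently transfected HepG2 cells after a 24 h treatment, detected by fluorescent RT-PCR fragments on capillary electrophoresis and normalised to DMSO.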

The nature of assay [17]: ATG_M_32_CIS: Attagene CIS-FACTORIAL HepG2 Assay for M32 Transcription Factor (Internal Marker) (AID 2282949).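 Also: background control marker of the multiplexed CIS panel rather than a real target.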 Particulars: HepG2 Attagene cis-factorial M32 reporter, mRNA; actives raise or lower the signal. In a few lines: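 HepG2 human liver cells transiently transfected with cis-promoter-driven multiple reporter transcription units, dosed 24 h. Reporter mRNA quantified by RT-PCR, FAM-labelled primer extension, HpaI digest and capillary electrophoresis; bidirectional fit versus DMSO baseline.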

Assay [18] can be described thus: ATG_M_06_CIS: Attagene CIS-FACTORIAL HepG2 Assay for M06 Transcription Factor (Internal Marker) (AID 2282950). The conditions noted are these: HepG2 Attagene CIS-FACTORIAL M06 internal marker reporter; actives raise or lower the signal. An outline of the steps: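 Internal background marker within multiplexed cis-reporter HepG2 system. Cells transiently transfected, dosed 24 h; reporter mRNA measured by RT-PCR, HpaI digestion and capillary electrophoresis. Bidirectional fit relative to DMSO.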

For assay [19], the target named is Paired box protein Pax-6 (Homo sapiens) (UniProt P26367). Nature of the assay: ATG_Pax6_CIS: Attagene CIS-FACTORIAL HepG2 Assay for human Paired Box 6 (PAX6) (AID 2282956). The conditions noted are these: HepG2 CIS-FACTORIAL PAX6 reporter transcription, RNA readout; actives raise or lower the signal. In a few lines:
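Values derive from bidirectional curve fitting of reporter mRNA signal relative to DMSO. HepG2 cells bearing transfected cis-regulated MRTUs were exposed for 24 h; transcripts were read by RT-PCR and capillary electrophoresis.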

A short description of assay [20]: ATG_PXRE_CIS: Attagene CIS-FACTORIAL HepG2 Assay for human Pregnane X Receptor Element (PXRE) (AID 2282957). The conditions noted are these: HepG2 Attagene CIS-FACTORIAL PXRE reporter, mRNA; actives raise or lower the signal. An outline of the steps: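 Fluorescent capillary electrophoresis of amplified reporter cDNA gave the signal, collected 24 h after dosing HepG2 cells that held transfected cis-element reporter constructs.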

Activity calls are given as the source filed them. The calls were made as follows: active = hit-call score of the fitted dose curve at least 0.9, where 1 is the maximum; inactive = score below 0.9.

Paired box protein Pax-6 (Homo sapiens), sequence (P26367 whole entry, looked up): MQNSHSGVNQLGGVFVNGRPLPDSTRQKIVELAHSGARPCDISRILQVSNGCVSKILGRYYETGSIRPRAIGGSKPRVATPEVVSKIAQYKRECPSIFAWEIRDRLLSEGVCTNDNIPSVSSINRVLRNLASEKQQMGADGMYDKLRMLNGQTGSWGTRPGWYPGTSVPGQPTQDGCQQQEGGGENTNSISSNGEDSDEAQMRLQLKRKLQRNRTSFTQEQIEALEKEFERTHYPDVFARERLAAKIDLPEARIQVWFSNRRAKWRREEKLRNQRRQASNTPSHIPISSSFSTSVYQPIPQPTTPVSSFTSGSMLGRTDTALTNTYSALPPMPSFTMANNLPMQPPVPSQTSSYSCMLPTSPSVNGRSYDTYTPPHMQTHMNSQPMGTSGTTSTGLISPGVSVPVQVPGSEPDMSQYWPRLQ
Transcription factor E2F1 (Homo sapiens), sequence (Q01094 whole entry, looked up): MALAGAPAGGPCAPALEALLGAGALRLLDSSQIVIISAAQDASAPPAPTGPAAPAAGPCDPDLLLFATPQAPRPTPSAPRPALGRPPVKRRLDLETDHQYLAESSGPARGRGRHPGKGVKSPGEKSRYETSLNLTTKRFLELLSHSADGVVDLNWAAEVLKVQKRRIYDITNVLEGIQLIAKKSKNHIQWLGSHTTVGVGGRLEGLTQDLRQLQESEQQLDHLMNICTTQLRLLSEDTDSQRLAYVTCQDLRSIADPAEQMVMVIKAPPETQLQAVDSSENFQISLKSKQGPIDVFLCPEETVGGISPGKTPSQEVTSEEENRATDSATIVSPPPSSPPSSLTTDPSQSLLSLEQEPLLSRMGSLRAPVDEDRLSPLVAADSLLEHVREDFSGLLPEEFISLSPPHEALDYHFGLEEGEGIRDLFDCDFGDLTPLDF
CCAAT/enhancer-binding protein beta (Homo sapiens), sequence (P17676 whole entry, looked up): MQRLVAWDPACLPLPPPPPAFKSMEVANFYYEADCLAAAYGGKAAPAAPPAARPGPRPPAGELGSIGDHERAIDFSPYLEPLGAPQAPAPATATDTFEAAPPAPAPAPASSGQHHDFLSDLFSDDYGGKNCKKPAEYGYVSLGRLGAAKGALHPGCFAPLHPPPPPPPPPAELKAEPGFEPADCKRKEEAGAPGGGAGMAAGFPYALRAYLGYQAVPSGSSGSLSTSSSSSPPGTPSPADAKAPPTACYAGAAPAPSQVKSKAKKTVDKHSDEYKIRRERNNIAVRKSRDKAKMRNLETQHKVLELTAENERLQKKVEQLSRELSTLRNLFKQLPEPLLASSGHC

In the case of `CC(C)(Oc1ccc(Cl)cc1)C(=O)O`, the result in assay [1], in assay [2], in assay [3], in assay [4], in [5] and in [6] was inactive. Besides, the outcome in assay [7], in assay [8], in assay [9], in assay [10], in assay [11] and in assay [12] was inactive. The compound was called inactive in [13], in [14], in assay [15], in [16], in assay [17] and in assay [18]. Also, the compound was called inactive in assay [19] and in assay [20].
For the compound `Cc1cccnc1`, the result in assay [1], in assay [3], in [4], in [6], in [8] and in assay [9] was inactive. For the same compound, the result in assay [10], in assay [11], in assay [13], in [14], in assay [15] and in assay [17] was inactive. In addition, the outcome in assay [18], in [19] and in [20] was inactive. Moreover, the AC50 was 100 µM (active) in assay [2]; 58 µM (active) in [5]; 167 µM (active) in assay [7]; 165 µM (active) in assay [12]; 164 µM (active) in assay [16].
On to `CC(C)(C)NC(=O)[C@@H]1CN(Cc2cccnc2)CCN1C[C@@H](O)C[C@@H](Cc1ccccc1)C(=O)N[C@H]1c2ccccc2C[C@H]1O`, for which the result in assay [1], in [2], in [3], in assay [4], in [5] and in assay [6] was inactive. Besides, the result in assay [7], in [8], in assay [9], in assay [10], in assay [11] and in [12] was inactive. Besides, the result in assay [13], in assay [14], in [15], in [16], in assay [17] and in [18] was inactive. For the same compound, the compound was called inactive in [19]. Also, in assay [20], the AC50 is 19.6 µM (active).
`C[Si](C)(C)O[Si](C)(C)O[Si](C)(C)C`: the compound was called inactive in assay [1], in [2], in assay [3], in [4], in assay [5] and in assay [6]. Also, the call in assay [7], in assay [8], in assay [9], in [10], in [11] and in assay [12] was inactive. Moreover, the outcome in [13], in assay [14], in [15], in [16], in assay [17] and in assay [18] was inactive. Further, the compound was classed as inactive in assay [19] and in assay [20].
As for `C1=CCC=C1`, the call in assay [1], in assay [2], in assay [3], in assay [4], in assay [5] and in assay [6] was inactive. Moreover, the result in [7], in [8], in [9], in [10], in [11] and in assay [12] was inactive. The compound was classed as inactive in [13], in [14], in assay [15], in [16], in assay [17] and in [18]. In addition, the result in assay [19] and in assay [20] was inactive.
As for `COC(=O)c1ccccc1`, the compound was called inactive in assay [1], in assay [2], in assay [3], in [4], in assay [5] and in assay [6]. Further, the call in assay [7], in [8], in [9], in [10], in assay [11] and in assay [12] was inactive. Also, the call in assay [13], in [14], in assay [15], in [16], in assay [17] and in assay [18] was inactive. Besides, the result in assay [19] and in assay [20] was inactive.
Consider `CCCC(=O)OC/C=C(\C)CCC=C(C)C`, for which the call in assay [1], in [2], in [3], in assay [4], in [5] and in [6] was inactive. For the same compound, the compound was called inactive in assay [7], in [8], in [9], in assay [10], in assay [11] and in [12]. The outcome in assay [13], in assay [14], in [15], in [16], in [17] and in [18] was inactive. For the same compound, the outcome in assay [19] was inactive. In assay [20], the half-maximal activity concentration (AC50) is 22.7 µM (active).

These data come from PubChem BioAssay (EPA / NIEHS).
